# Test results reported in paper PMC4552634, “A New Set of Chemical Starting Points with Plasmodium falciparum Transmission-Blocking Potential for Antimalarial Drug Discovery” (PLoS ONE, 2015).
# The whole screen tested about 13,000 compounds, of which about 3,200 (25%) showed an effect of 50% or more. The list shows a part of the results.
# Tested on: P. falciparum stage V gametocytes
# Design: BacTiter-Glo ATP luminescence viability of purified stage V gametocytes in 384-well plates, per cent inhibition versus DMSO
# Conditions: 48 h, 5 µM; inhibitor
row,Structure (SMILES),% Inhibition [%]
1,CCc1cn2c3c(cc(C(=O)N[C@@H](Cc4cccc(F)c4)[C@H](O)CNC4CC4)cc13)N(C)S(=O)(=O)CC2 [TCMDC-135651],-23.22
2,COc1ccc(CN2CCCN(Cc3ccc(C(=O)Nc4ccc(Cl)cc4)cc3)CC2)cc1 [TCMDC-136409],0.3374
3,CCCc1c(C(=O)OCC)c2cc(O)ccc2n1-c1ccc(OC)cc1 [TCMDC-125126],-66.75
4,c1ccc2[nH]c(-c3ccc(-c4ccc(CN5CCN(c6ccncc6)CC5)cc4)s3)nc2c1 [TCMDC-136770],-27.84
5,COc1ccc(S(=O)(=O)N(CC(=O)NN=C(C)c2cccs2)c2cc(C)cc(C)c2)cc1OC [TCMDC-125737],0.7472
6,O=C(Nc1ccc(-c2cccc(-c3nc4ccc(F)cc4[nH]3)c2)cc1)Nc1ccc(Cl)c(Cl)c1 [TCMDC-133282],-9.249
7,O=C(/C=C/c1ccc(Cl)c(Cl)c1)NCCCCCN1CCC(CCNC(=O)c2snnc2-c2ccccc2)CC1 [TCMDC-140007],-18.32
8,COc1cc2nccc(Nc3cccc(Oc4ccccc4)c3)c2cc1OC.Cl [TCMDC-137216],29.43
9,Cc1cc(=O)oc2c1ccc1oc(C(O)c3ccc(Cl)cc3)c(C)c12 (stereo not shown) [TCMDC-123999],-9.04
10,CN1CCC(N2CCN(Cc3cccc(-c4cccc(-c5nc6ccccc6[nH]5)c4)c3)CC2)CC1 [TCMDC-133878],70.79
11,Nc1nc(N)c2c(ccc3c2ccn3Cc2ccccn2)n1 [TCMDC-137980],111.5
12,O=C(NCCCNc1nc2ccccc2[nH]1)c1cccc(OC(F)(F)F)c1 [TCMDC-140754],-24.04
13,C=Cc1ccc(-c2c(C)[nH]c(C)c(Br)c2=O)cc1 [TCMDC-135433],58.24
14,N#Cc1cc([N+](=O)[O-])ccc1-n1nc(-c2cccc(Cl)c2)n(CC2CCCO2)c1=S (stereo not shown) [TCMDC-134718],89.7
15,CCC1CN(S(=O)(=O)c2ccc3c(c2)NC(=O)CC(=O)N3)c2cc(Cl)ccc2O1 (stereo not shown) [TCMDC-125278],25.65
16,Oc1cc(-c2nc(-c3ccccc3)[nH]c2-c2ccncc2)ccc1Cl [TCMDC-139660],-47.58
17,CCCc1cc(NCc2ccncc2)nc(Nc2ccc(F)cc2)n1 [TCMDC-134012],34.89
18,OCCN1CCN(c2nc(Nc3cccc(F)c3)c3cnn(-c4ccccc4)c3n2)CC1 [TCMDC-124948],87.2
19,CN1CCN(CCCN(Cc2ccc(-c3cccc(CNCc4ccc5c(c4)OCO5)c3)cc2)C(=O)CCC2CCCC2)CC1 [TCMDC-140751],61.11
20,Cc1ccc(C(=O)Nc2ccc(Nc3ccnc4cc(-c5nccs5)ccc34)cc2O)cc1 [TCMDC-138298],75.39
21,Cc1ccc(Nc2nc(C)cc(NC3CCCC3)n2)cc1 [TCMDC-133470],43.93
22,Cc1ccc(-n2c(Cc3cccc4ccccc34)nnc2SCCC#N)c(C)c1 [TCMDC-123560],-0.8399

row,Structure (SMILES),% Inhibition [%]
1,O=C(Nc1ccc(C(F)(F)F)cc1)c1ccc(S(=O)(=O)NC2CCN(CC3CCCCC3)CC2)cc1 [TCMDC-133676],-72.67
2,CC(=O)Nc1ccc(CN2Cc3ccc(NC(=O)Nc4ccc(Oc5ccccc5)cc4)cc3C2)s1 [TCMDC-141756],-76.53
3,COc1ccc(CNCc2ccc(-c3ccc(CNCCc4ccccc4)cn3)cc2)cn1 [TCMDC-141647],26.41
4,CC(C)(C)CN1C(=O)C(c2ccccc2)(c2ccccc2)N=C1N [TCMDC-136760],24.92
5,CN1CCN(c2ccnc3ccc(NC(=O)Cc4ccc5ccccc5c4)cc23)CC1 [TCMDC-139351],4.671
6,O=C(N[C@@H](Cc1ccccc1)C(=O)NCc1cccc(C(F)(F)F)c1)c1ccc(O)c(-c2ccc(Cl)c(Cl)c2)c1 [TCMDC-140833],12.7
7,Cc1cc(C)c(NC(=O)NC2CCN(CCCCCNC(=O)/C=C/c3ccc(Cl)c(Cl)c3)CC2)c(C)c1 [TCMDC-135717],-32.07
8,COc1cccc(CN2CCC(C(=O)Nc3ccc(-c4nc5ccccc5[nH]4)cc3)CC2)c1 [TCMDC-124615],-54.81
9,O=C(CSc1nc2ccc([N+](=O)[O-])cc2s1)Nc1ccccc1-c1ccccc1 [TCMDC-124341],43.04
10,O=C(NCc1ccccc1F)c1ccc(N2CCC(NCc3cccc(-n4cccn4)c3)CC2)cc1 [TCMDC-124670],2.936
11,S=C(NCCc1ccccc1)Nc1ccc2ncsc2c1 [TCMDC-139021],-23.08
12,Cc1nc2ccccc2c(=O)n1/N=C/c1ccccc1[N+](=O)[O-] [TCMDC-125512],2.657
13,Cc1cccc(-c2ccc(NC(=O)Nc3ccc4nccc(N5CCN(C)CC5)c4c3)cc2C)n1 [TCMDC-139353],26.78
14,CCCCCc1cc(O)c2c(c1)OC(C)(C)C=C2C1=CCN(Cc2ccsc2)CC1 [TCMDC-131400],-46.98
15,Cc1cccc2[nH]c(-c3ccc(-c4cccc(CN5CCC(C(N)=O)CC5)c4)cc3)nc12 [TCMDC-132694],-8.961
16,CN(C)CCC1CCN(CCS(=O)(=O)c2cccc(Nc3ncc(-c4cccc(F)c4)cn3)c2)CC1 [TCMDC-134374],1.071
17,CC1CCCCN1Cc1cccc(-c2c[nH]c3nc(NC4CCCC4)ncc23)c1 (stereo not drawn) [TCMDC-133776],-28.36
18,Cc1[nH]c(C)c(-c2ccc(-c3ccc(C(F)F)cc3)nc2)c(=O)c1Cl [TCMDC-132329],58.86
19,CC[C@H](C)CNC(=O)c1cccc(-c2cccc(CNCC3CNCCCO3)c2)n1 (stereo partly drawn) [TCMDC-134217],48.98
20,O=C(Nc1ccc(-c2csc(-c3nc4ccccc4[nH]3)c2)cc1)Nc1ccc(F)c(F)c1F [TCMDC-133221],23.86
21,CC1CCc2c(C(=O)Nc3c(F)cc(F)cc3Br)csc2C1 (stereo not shown) [TCMDC-125219],6.238
